# aSyn 5UTR act: Activators via SNCA 5'UTR binding, MLPCN | AID 1814, 2009 | alpha-synuclein 5'UTR reporter, activators screen | 300,000 compounds, 7.1% hits | activity score, % (tested at 7.5 µM), hits read low; in the data active means activity score below about -60%
# Numbers without * were called inactive. Only a sample is shown.
SMILES,aSyn 5UTR act
Cc1ccc(NC(=O)c2cc3ccccc3oc2=N)cc1,82
CC1(C)CN(c2ccc(N3CC(C)(C)C3=O)cc2)C1=O,-70*
CC1CCCCN1C(=O)COC(=O)c1n[nH]c2ccccc12 (stereo not given),-73*
COc1cccc(-c2ncc3ccccn23)c1,-124*
CCc1ccc(/C=C/C(=O)c2cc(Br)ccc(=O)c2O)cc1,72
Cc1nn(-c2ccc(F)cc2)c2sc(C(=O)N3CCCCCC3)cc12,-84*
COc1cccc(NC(=O)C2CCN(S(=O)(=O)c3ccc4c(c3)NC(=O)C(C)S4)CC2)c1 (stereo not given),-68*
O=C(COc1ccccc1Cl)N1CCc2ccccc2C1,-91*
COc1cccc(N2C(N)=NC(N)=NC2(C)C)c1,96
Cc1ccc(C2=N/C(=C/N3CCOCC3)C(=O)O2)cc1,-100*
CCOC(=O)c1ccc(NC(=O)Nc2ccc(F)cc2)cc1,-106*
O=C(Nc1cccnc1)Nc1ccc(Br)cc1Cl,-68*
CCOc1ccc(C(=O)COC(=O)c2cc([N+](=O)[O-])ccc2N2CCOCC2)cc1,-115*
CCc1ccc(O)c(N=Cc2ccccc2O)c1,-70*
COc1ccc(C(=O)Nc2nc3ccccc3s2)cc1OC,-212*
CC(=O)c1ccc(NC(=O)c2ccc3snnc3c2)cc1,-119*
N#Cc1c(/N=C/N2CCOCC2)sc2c1CCCCC2,-122*
Nn1c(Nc2ccccc2)nc2ccccc21,-100*
CC(=O)N1N=C(c2ccc(C)cc2)CC1c1ccc2c(c1)OCO2 (stereo not given),-133*
CN(C)c1ccc(/C=N/Nc2cccc(C(=O)O)c2)cc1,77
CCN1CCN(c2ccc(NC(=O)c3ccc4c(c3)[nH]c(=O)n4Cc3ccc(F)cc3)cc2)CC1,-68*
O=C(N/N=C/c1ccc(Br)cc1)c1ccc(F)cc1,-78*
CNC(=O)C(=O)Nc1nc(C23CC4CC(CC(C4)C2)C3)cs1,-129*
NC(=O)c1cc(Br)cc(C2CCCCC2)c1O,87
COc1ccc(NC(=S)Nc2ccc3nsnc3c2)cc1,-207*
SMILES,aSyn 5UTR act
Cc1nnc(SCc2cccc3ccccc23)s1,-90*
N#C/C(=C\c1cccnc1)c1nc2ccccc2[nH]1,-86*
Cn1c(SCC(=O)NCC2CCCO2)ncc(C(=O)Nc2ccc(Cl)cc2)c1=O (stereo not given),-72*
O=C(/C=C/c1ccco1)NC1=NCCS1,-108*
Cc1cc(N)ccc1N=Nc1c(C)n(C)n(-c2ccccc2)c1=O,-73*
O=C(CSc1nnc2ccccn12)Nc1ncc(Cl)cc1Cl,-78*
O=C(NC(Nc1ncc(S(=O)(=O)c2ccc([N+](=O)[O-])cc2)s1)(C(F)(F)F)C(F)(F)F)c1ccc(Cl)cc1,73
COc1cccc(CCc2nc3ccccc3c(=O)n2N)c1,-68*
Cc1ccc2nc(NC(=O)CN3C(=O)NC4(CCCCC4)C3=O)sc2c1,-82*
Oc1c(CN2CCc3ccccc3C2)cc(Cl)c2cccnc12,91
CCc1ccc(Nc2cc(=O)n(C3CCCCC3)c(=O)[nH]2)cc1,-79*
Cc1nc(NC(=O)c2csc3ccccc23)sc1C,-141*
COc1cc2c(cc1NC(=O)CN1CCN(S(=O)(=O)c3ccccc3F)CC1)oc1ccccc12,-91*
C=CCNc1nc(N)c([N+](=O)[O-])c(N2CCCCCC2)n1,69
O=C(OCCN1C(=O)c2cccc3c(N4CCOCC4)ccc(c23)C1=O)c1ccc(Cl)cc1Cl,99
CCn1cc(Br)c(C(=O)Nc2sc3c(c2C(N)=O)CCCC3)n1,-102*
O=C(Nc1ccccc1F)c1ccc(OCc2ccccc2)cc1,-141*
COc1ccc(-c2noc(CN(C)Cc3ccccc3)n2)c(OC)c1OC,-68*
O=C(CSc1nccc(=O)[nH]1)Nc1ccc2c(c1)OCCO2,-139*
CCOC(=O)C1=C(COc2ccc(C)cc2)NC(=O)NC1c1cc(C)ccc1C (stereo not given),-86*
Cc1cc(=O)[nH]c(N/N=C/c2cc(C)n(-c3ccccc3)c2C)n1,-63*
CNC[C@H](CC1CCCCC1)NC[C@H](Cc1ccccc1)NCCC12CC3CC(CC(C3)C1)C2,125
O=C(Nc1ccccc1)Nc1cccn(Cc2c(F)cccc2Cl)c1=O,-103*
S=C(NCc1ccco1)Nc1cc(-c2ccccc2)[nH]n1,-68*
COCC(C)Nc1ncnc2c1cnn2-c1ccc(Cl)cc1 (stereo not given),-132*
SMILES,aSyn 5UTR act
Cc1ccc(NC(=O)C2CCCN(c3ncccn3)C2)cc1F (stereo not given),-269*
O=C(N/N=C/c1c(O)ccc2ccccc12)c1cccnc1,93
O=C(COc1cc(Cl)c(Cl)cc1Cl)Nc1cccc(O)c1,-90*
C=CCn1c(N)c(C(=O)Nc2ccc(C)cc2)sc1=S,-149*
Cc1cccc(NC(=S)NNC(=O)c2csc3c2CCC(C)C3)c1 (stereo not given),-77*
CC1(c2ccc(NC(=O)c3ccccc3F)cc2)CC1(Cl)Cl (stereo not given),-195*
CCOc1ccc(C(=O)Nc2nnc(SCC(=O)NCC3CCCO3)s2)cc1 (stereo not given),76
O=C(c1cc2cc(F)ccc2[nH]1)N1CCc2ccccc21,-177*
O=C(c1ccc(F)cc1)c1ccc(N2CCCC2)cc1,-147*
CCc1c(C(=O)Nc2ccc(OC)cc2)[nH]c(C)c1C(C)=O,-93*
Cc1c(C(=O)Nc2nonc2-c2ccc(F)cc2)oc2ccc(F)cc12,54
Cc1sc(NC(=S)NC(=O)C(C)(C)C)c(C(N)=O)c1C,-68*
Clc1ccccc1/C=N/Nc1cc(N2CCOCC2)ncn1,-151*
O=C(c1ccc(F)cc1)n1ccc(-c2cnc(-c3ccccc3)s2)n1,-124*
COC(=O)c1ccc(COc2ccccc2/C=N/NS(=O)(=O)c2ccc(C)cc2)cc1,-69*
Cc1ccc(CCNC(=O)NC(C)(C)C)cc1,-94*
Cc1cc(C)nc(Nc2nc(=O)c3ccccc3s2)n1,-134*
CCc1ccc(NC(=O)c2cc(CC(C)C)on2)cc1,-120*
CC1CN(C(=O)Nc2ccc3snnc3c2)c2ccccc21 (stereo not given),-67*
Cc1csc2nc(NC(=O)c3ccccc3)sc(=O)c12,-97*
Cc1ccccc1C(=O)NNC(=O)c1ccc(Br)cc1,-96*
CC1CCN(Cc2c(C(=O)N/N=C/c3cc(Br)ccc3O)nnn2-c2nonc2N)CC1,77
CN(CC(=O)Nc1nc2ccccc2s1)S(=O)(=O)c1ccccc1,-83*
CCOC(=O)c1c(CSC(=N)N)n(-c2ccccc2)c2cc(Br)c(OC(C)=O)cc12,-71*
CSC1=NC(C)(C)C=C(/C=C/c2ccc(Cl)cc2)N1,-96*
SMILES,aSyn 5UTR act
COc1ccc(C(=O)C[n+]2ccc3ccccc3c2C)cc1,-144*
COCCn1c(-c2ccccc2)cnc1N,-83*
CC(C)(C)c1ccc(OCc2ccc(C(=O)N3CCOCC3)o2)cc1,-119*
O=C(NNc1cccc(Cl)n1)c1ccc(Cl)cc1Cl,-81*
CCOc1ccccc1NC(=O)n1ncc2c(C)cccc21,-68*
CC(C)CNc1nc(N)c([N+](=O)[O-])c(NCC2CCCO2)n1 (stereo not given),51
COc1ccc(/C=C/C(=O)c2ccccc2)c(OC)c1,-207*
Nc1ccc2nc(-c3cc(Cl)c(N)c(Cl)c3)[nH]c2c1,-279*
Cc1c(C(=O)NCc2ccoc2)oc2ccc3c(c12)C(=O)CC(C)(C)O3,-464*
COc1cc2sc3ccc(-c4ccc5[nH]ccc5c4)cc3c(=O)c2cc1OC,-239*
COc1ccc(N=CC2=C(O)c3ccccc3C2=O)c(OC)c1,63
COc1ccc(C2Nc3ccccc3C(=O)N2c2ccc(C)cc2)cc1Cn1nc(C)c([N+](=O)[O-])c1C (stereo not given),-105*
Cc1ccc(Sc2c(CO)c(-c3ccccc3)nn2C)cc1,-86*

# Source: PubChem BioAssay
